Test results taken from PubChem BioAssay (NCATS).
Values joined by “and” are separate entries in the source; they are usually repeats but may differ in a detail not shown here. Identical values can stand only once. Unmarked numbers belong to inactive results. Results filed as inconclusive are left out. Active and inactive are the calls of the source. Unless noted, calls come from the whole dose curve; as a rule, active = well fitted curve in either direction with a large enough effect (not every such curve was filed as active); inconclusive = small, poorly fitted or top-dose-only effect, or another doubt; inactive = flat fitted curve, though single readings scatter.

Assays:
[1] = AP1 Signaling Pathway (AID 357); conditions: ME-180 AP-1-bla reporter, EGF-induced, beta-lactamase ratio, 5 h;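 note: ME-180 reporter cells stimulated with EGF at its EC50 level; % is set by controls: 0 for no effect and ±100 for the full control effect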
Method in brief: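 First, ME-180 AP-1-bla cells were cultured overnight at 37 °C in low-serum Opti-MEM. Next, titrated compounds with EC50 EGF were incubated 5 hours. Finally, CCF4 was added for 2.5 hours and the 460/530 nm ratio recorded.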

[2] = target: Cytochrome P450 1A2 (Homo sapiens) (UniProt P05177); experiment: p450-cyp1a2 (AID 410; calls by dose curve; note: potency is the fitted concentration of half-maximal effect;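 for activity change, negative = inhibition: -100% = full effect of reference inhibitor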); conditions: recombinant CYP1A2, luciferin-ME demethylation, luminescence; series mostly up to 25.6 µM
Method in brief: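 Luminescent demethylation readout: Luciferin-ME (100uM, equal to Km) turned over by 20nM CYP1A2 for 60 min at room temperature after NADPH regeneration addition, following 10 min compound preincubation. Normalization used 57 uM furafylline as full inhibition.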

[3] = NFAT Signaling Pathway (AID 444); conditions: Jurkat NFAT-bla M1, carbachol, beta-lactamase ratio, 5 h;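 note: carbachol stimulus at about its EC50 of 1 µM final; % is set by controls: 0 for no effect and ±100 for the full control effect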
Method in brief: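 Jurkat cells with NFAT-driven β-lactamase reporter and co-expressed M1 receptor, stimulated with carbachol (final 1 uM, ~EC50), compound titration, 5 h at 37 °C. CCF4 loaded 1 h at RT; 460/530 nm ratio gave %activity and AC50.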

[4] = Stat Signaling Pathway (AID 446); conditions: ME-180 (cervical carcinoma) SIE beta-lactamase reporter, IL-6 stimulated, 5 h;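 note: ME-180 cervical cancer cells given 40 pM IL-6 alongside compound; SIE-controlled beta-lactamase reporter measured as 460/530 nm FRET emission ratio; % is set by controls: 0 for no effect and ±100 for the full control effect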
Method in brief: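 Emission at 460 and 530 nm (excitation 405 nm) reports SIE-controlled beta-lactamase in ME-180 cells. Cells received compound with 40 pM IL-6 for 5 hrs at 37 C; data scaled between 300 pM IL-6 and 125 nM JAK-inhibitor controls.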

[5] = target: Glucocorticoid receptor (Homo sapiens) (UniProt P04150); experiment: GR-GFP Redistribution (AID 450;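 active = compounds whose dose series gives a full or clear partial fitted curve of increased nuclear translocation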; note: potency is the fitted concentration of half-maximal effect); conditions: U2OS GR-GFP nuclear translocation, laser cytometry, 2 h
[6] = target: Glucocorticoid receptor (Homo sapiens) (UniProt P04150); experiment: GR-EFC Redistribution (AID 451; calls by dose curve; note: potency is the fitted concentration of half-maximal effect); conditions: CHO-K1 GR-EFC translocation, beta-gal luminescence, 2 h
Method in brief: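 CHO-K1 cells expressing nuclear EA and GR-ED fragments of b-gal; compounds titrated up to 46 uM final, 2 h at 37 C. GR nuclear translocation read as complemented b-gal luminescence after 1 h RT detection.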

[7] = target: Mitogen-activated protein kinase 10 (Mus musculus) (UniProt Q61831); experiment: JNK3 AlphaScreen Assay (AID 530); conditions: JNK3 lysate, c-Jun phosphorylation; series mostly up to 57.1 µM;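 note: kinase came from lysate of stimulated human HepG2 cells; signal reports phosphorylation of biotinylated GST-cJun 1-79 at Ser73 with 10 µM ATP; % is set by controls: 0 for no effect and ±100 for the full control effect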
Method in brief: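 Activity was read by AlphaScreen after JNK3-containing HepG2 lysate (cytokine pre-activated) phosphorylated biotinylated GST-cJun with 10 uM ATP at room temperature. Phospho-Ser73 cJun antibody with Protein-A acceptor beads provided detection.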

Sequence of Glucocorticoid receptor (Homo sapiens) (P04150 whole entry, looked up, the tested form may be a part): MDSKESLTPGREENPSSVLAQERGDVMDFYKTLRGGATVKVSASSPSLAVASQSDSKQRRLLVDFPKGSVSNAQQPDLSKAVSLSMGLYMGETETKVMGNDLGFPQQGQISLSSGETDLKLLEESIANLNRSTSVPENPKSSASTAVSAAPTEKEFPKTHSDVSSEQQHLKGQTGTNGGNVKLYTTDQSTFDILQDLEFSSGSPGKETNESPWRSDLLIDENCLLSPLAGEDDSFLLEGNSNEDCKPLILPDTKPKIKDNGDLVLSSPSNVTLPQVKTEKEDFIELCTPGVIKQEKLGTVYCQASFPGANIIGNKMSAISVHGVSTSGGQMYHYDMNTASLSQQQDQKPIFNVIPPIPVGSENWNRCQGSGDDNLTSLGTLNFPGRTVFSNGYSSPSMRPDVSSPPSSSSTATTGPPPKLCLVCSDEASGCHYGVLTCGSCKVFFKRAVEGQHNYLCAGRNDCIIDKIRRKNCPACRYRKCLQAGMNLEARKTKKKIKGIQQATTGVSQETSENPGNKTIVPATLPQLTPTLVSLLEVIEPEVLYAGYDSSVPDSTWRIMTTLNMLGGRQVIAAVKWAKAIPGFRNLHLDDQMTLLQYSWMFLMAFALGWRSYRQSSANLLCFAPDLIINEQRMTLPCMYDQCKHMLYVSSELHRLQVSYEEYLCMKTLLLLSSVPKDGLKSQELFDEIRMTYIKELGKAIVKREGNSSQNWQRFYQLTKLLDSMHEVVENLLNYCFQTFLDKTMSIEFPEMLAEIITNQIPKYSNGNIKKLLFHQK
Sequence of Cytochrome P450 1A2 (Homo sapiens) (P05177 whole entry, looked up): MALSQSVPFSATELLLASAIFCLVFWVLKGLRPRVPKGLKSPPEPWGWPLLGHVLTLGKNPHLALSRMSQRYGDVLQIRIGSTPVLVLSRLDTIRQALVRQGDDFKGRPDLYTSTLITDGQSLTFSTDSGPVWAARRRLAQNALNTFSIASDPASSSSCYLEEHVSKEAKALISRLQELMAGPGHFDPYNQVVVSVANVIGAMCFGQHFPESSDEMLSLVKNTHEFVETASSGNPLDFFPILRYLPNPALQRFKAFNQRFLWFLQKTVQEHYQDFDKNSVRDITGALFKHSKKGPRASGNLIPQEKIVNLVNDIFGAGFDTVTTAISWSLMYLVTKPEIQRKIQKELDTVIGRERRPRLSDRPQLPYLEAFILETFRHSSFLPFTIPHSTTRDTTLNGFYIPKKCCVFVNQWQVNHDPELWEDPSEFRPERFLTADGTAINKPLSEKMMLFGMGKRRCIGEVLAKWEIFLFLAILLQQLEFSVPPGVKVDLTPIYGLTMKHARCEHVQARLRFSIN

Cc1c(Cl)cccc1Nc1ccccc1C(=O)O
activity change, negative = inhibition ([1]; at 17.2 µM (top of the series)): -25.1% and -19.5%
Potency [2]: 3.16 µM (active)
activity change, negative = inhibition ([3]; at 17.2 µM (top of the series)): -35.5%
activity, negative = inhibition ([4]; at 17.2 µM (top of the series)): -15.1% and -25.4%
Potency [5]: > 20.6 µM
Potency [6]: > 20.6 µM
Potency [7]: inactive

c1ccc2c(CC3=NCCN3)cccc2c1
activity change, negative = inhibition ([1]; at 17.2 µM (top of the series)): 14% and 7.7%
Potency [2]: inactive
activity change, negative = inhibition ([3]; at 17.2 µM (top of the series)): -19.1%
activity, negative = inhibition ([4]; at 17.2 µM (top of the series)): 6.58% and 9.6%
Potency [7]: inactive

CCCCN1CCCC[C@H]1C(=O)Nc1c(C)cccc1C
activity change, negative = inhibition ([1]; at 17.2 µM (top of the series)): 0.542%
Potency [2]: 5.01 µM (active)
activity change, negative = inhibition ([3]; at 17.2 µM (top of the series)): 3.05%
activity, negative = inhibition ([4]; at 17.2 µM (top of the series)): 1.67%
Potency [7]: inactive

Nc1ccc(S(=O)(=O)NC(=O)c2ccccc2)cc1
activity change, negative = inhibition ([1]; at 17.2 µM (top of the series)): 13.8% and 7.16%
Potency [2]: inactive
activity change, negative = inhibition ([3]; at 17.2 µM (top of the series)): 7.31% and -26.1%
activity, negative = inhibition ([4]; at 17.2 µM (top of the series)): -0.201% and -5.16%
Potency [5]: > 20.6 µM
Potency [6]: > 20.6 µM
Potency [7]: inactive

CC(=O)c1ccc2c(c1)N(CCCN(C)C)c1ccccc1S2
activity change, negative = inhibition ([1]; at 17.2 µM (top of the series)): 24.3%
Potency [2]: 1.58 µM (active)
activity, negative = inhibition ([4]; at 17.2 µM (top of the series)): -0.766%
Potency [5]: > 20.6 µM
Potency [6]: > 20.6 µM
Potency [7]: inactive

CCOc1ccc2ccccc2c1C(=O)N[C@@H]1C(=O)N2[C@@H]1SC(C)(C)[C@@H]2C(=O)O
activity change, negative = inhibition ([1]; at 17.2 µM (top of the series)): 0.437%
Potency [2]: inactive
activity change, negative = inhibition ([3]; at 17.2 µM (top of the series)): 1.54%
activity, negative = inhibition ([4]; at 17.2 µM (top of the series)): 2.51%
Potency [5]: > 20.6 µM
Potency [6]: > 20.6 µM
Potency [7]: inactive

Nc1ccc(S(=O)(=O)Nc2ccc(Cl)nn2)cc1
activity change, negative = inhibition ([1]; at 17.2 µM (top of the series)): 7.06%
Potency [2]: inactive
activity change, negative = inhibition ([3]; at 17.2 µM (top of the series)): 9.43%
activity, negative = inhibition ([4]; at 17.2 µM (top of the series)): -3.21%
Potency [7]: inactive

COc1ccc(Cl)cc1C(=O)NCCc1ccc(S(=O)(=O)NC(=O)NC2CCCCC2)cc1
activity change, negative = inhibition ([1]; at 17.2 µM (top of the series)): -12.3% and -19.5%
activity change, negative = inhibition ([1]; at 38 µM (top of the series)): -26.7%
Potency [2]: inactive
activity change, negative = inhibition ([3]; at 17.2 µM (top of the series)): -3.12% and -29.5%
activity change, negative = inhibition ([3]; at 38 µM (top of the series)): 0.0491%
activity, negative = inhibition ([4]; at 17.2 µM (top of the series)): -3.96% and -3.07%
activity, negative = inhibition ([4]; at 38 µM (top of the series)): 4.48%
Potency [7]: inactive

COc1ccc2c(c1)C(=O)N(CCc1ccc(S(=O)(=O)NC(=O)NC3CCCCC3)cc1)C(=O)C2(C)C
activity change, negative = inhibition ([1]; at 17.2 µM (top of the series)): 12.1%
Potency [2]: inactive
activity, negative = inhibition ([4]; at 17.2 µM (top of the series)): -7.41%
Potency [5]: > 20.6 µM
Potency [6]: > 20.6 µM
Potency [7]: inactive

c1ccc(CN(CC2=NCCN2)c2ccccc2)cc1
activity change, negative = inhibition ([1]; at 17.2 µM (top of the series)): 6.18% and 2.47% and 4.31%
Potency [2]: inactive
activity, negative = inhibition ([4]; at 17.2 µM (top of the series)): -2.58% and 2.91% and -16.4%
Potency [7]: inactive
